GPT2 inhibitor = Primary qHTS assay for inhibitors of Glutamate pyruvate transaminase 2 (GPT2) | Alanine aminotransferase 2 (Homo sapiens), Q8TD30 | Recombinant GPT2, coupled pyruvate oxidase/HRP Amplex Red fluorescence | Potency, µM (highest dose often 57.7 µM), actives largely listed as inhibitors | 100,000 compounds, 0.25% hits | AID 1671188, 2021; also: nearly all actives have a fitted effect of over 60% in size
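Recombinant GPT2 (10ng/uL) with 250uM a-KG and 2mM L-alanine, 30 min at room temperature, in HEPES pH 7.5 buffer. Pyruvate detected by pyruvate oxidase/HRP/Amplex Red fluorescence after 30 min in the dark; AOA (50uM) as positive control.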
hNpr1 antagonist = Natriuretic polypeptide receptor (hNpr1) antagonism - Primary qHTS | Atrial natriuretic peptide receptor 1 (Homo sapiens), P16066 | HEK293 hNpr1 GloSensor cGMP, ANP-stimulated luminescence | Potency, µM (top dose mostly 46.3 µM), most hits filed as inhibitors | 76,000 compounds, 1.6% hits | AID 1347048, 2019; calls by dose curve; also: nearly all actives have a fitted effect of over 60% in size
Target sequence (P16066 whole entry, looked up): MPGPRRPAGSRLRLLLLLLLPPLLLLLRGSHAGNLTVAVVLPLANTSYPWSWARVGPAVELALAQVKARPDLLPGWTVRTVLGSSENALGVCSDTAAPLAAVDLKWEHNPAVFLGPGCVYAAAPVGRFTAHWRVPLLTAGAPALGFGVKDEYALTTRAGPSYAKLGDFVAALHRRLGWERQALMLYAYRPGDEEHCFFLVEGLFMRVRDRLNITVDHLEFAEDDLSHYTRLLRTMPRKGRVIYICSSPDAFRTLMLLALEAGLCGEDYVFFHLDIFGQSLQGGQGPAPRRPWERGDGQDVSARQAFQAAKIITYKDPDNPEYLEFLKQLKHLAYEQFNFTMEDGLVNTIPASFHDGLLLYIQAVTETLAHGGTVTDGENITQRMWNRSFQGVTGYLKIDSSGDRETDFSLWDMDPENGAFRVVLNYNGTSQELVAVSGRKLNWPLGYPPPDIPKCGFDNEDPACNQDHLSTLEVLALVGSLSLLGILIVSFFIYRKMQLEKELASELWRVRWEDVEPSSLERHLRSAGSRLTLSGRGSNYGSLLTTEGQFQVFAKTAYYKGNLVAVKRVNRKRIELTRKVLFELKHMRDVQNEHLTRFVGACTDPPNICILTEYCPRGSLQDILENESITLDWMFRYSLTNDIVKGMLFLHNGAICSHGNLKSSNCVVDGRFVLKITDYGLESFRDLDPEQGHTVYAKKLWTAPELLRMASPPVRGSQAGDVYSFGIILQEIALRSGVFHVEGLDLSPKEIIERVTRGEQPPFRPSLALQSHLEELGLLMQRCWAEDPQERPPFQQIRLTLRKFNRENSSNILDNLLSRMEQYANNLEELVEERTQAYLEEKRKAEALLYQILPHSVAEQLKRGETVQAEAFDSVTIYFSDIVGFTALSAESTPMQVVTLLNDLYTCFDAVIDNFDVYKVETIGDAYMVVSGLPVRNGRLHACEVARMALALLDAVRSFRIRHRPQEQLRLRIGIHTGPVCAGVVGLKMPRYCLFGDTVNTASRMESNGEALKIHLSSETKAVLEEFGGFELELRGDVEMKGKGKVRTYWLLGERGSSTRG
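HEK293 cells stably expressing human Npr1 and cGMP GloSensor pGS-40F, loaded 2 h with 2% GloSensor reagent, given compound 30 min at room temperature. Luminescence read before and 20 min after 0.1 nM hNppA.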
FLuc inh = Firefly luciferase inhibition profiling of diverse chemical library using quantitative high-throughput screening. AID 1347043, 2019. Luciferin 4-monooxygenase (Photinus pyralis), P08659. 76,000 compounds, 2.5% hits. Potency, µM (titrated, usually from 115 µM), most hits filed as inhibitors. purified P. pyralis luciferase, luminescence, biochemical; also: nearly all actives have a fitted effect of over 65% in size
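Luminescence read by CCD imaging after purified firefly luciferase (10nM final) was added to substrate buffer holding 10uM D-luciferin and 10uM ATP, pH 7.5, pre-dosed with compound.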
HEK293 tox = Cytotoxic Profiling in HEK 293 Cell Line of Diverse Libraries Using Quantitative High-Throughput Screening. HEK 293 viability, ATP luminescence (CellTiter-Glo), 48-72 h. 94,000 compounds, 6.6% hits. Potency, µM (highest dose often 115 µM), hits mostly inhibitors; also: nearly all actives have a fitted effect of over 60% in size
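Luminescence from cellular ATP, measured with CellTiter-Glo, indicates HEK 293 viability. Cells plated at 250 cells/well are treated with compound for 48 or 72 hr at 37 degree Celsius before reagent addition.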
3T3 cytotox = Cytotoxic Profiling in NIH 3T3 Cell Line of Diverse Libraries Using Quantitative High-Throughput Screening. 94,000 compounds, 4.3% hits. NIH 3T3 viability, CellTiter-Glo ATP luminescence, 48-72 h. Potency, µM (highest dose often 96.7 µM), most hits filed as inhibitors; also: nearly all actives have a fitted effect of over 55% in size
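Luminescent ATP readout (CellTiter-Glo, 10 min RT) after 48 or 72 hr compound exposure of NIH 3T3 cells seeded at 400 cells/well in 1536-well format; quantitative HTS.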
Of the large screens only hits and unclear results are named; the others gave an inactive call; ! = not active in a repeat. Rows were chosen to be rich in hits. Some 10% of all compounds tested hit in one or more screens of this group. Unless noted, calls follow the shape of the dose curve; as a rule, active = well fitted curve in the direction sought with a large enough effect; inconclusive = small, poorly fitted or top-dose-only effect, or another doubt; inactive = no such curve, though single readings can be large; an effect the other way counts as inactive or inconclusive.

COc1ccccc1CCC(=O)N1CCN(c2cc(-c3ccc(Cl)cc3)[nH]n2)CC1	HEK293 tox inconclusive, 3T3 cytotox 31.6µM
Cn1cc(CC(=O)N2CCCc3ncc(C(=O)NCc4cccs4)cc32)c2ccccc21	HEK293 tox inconclusive, 3T3 cytotox inconclusive
COc1ccc(NC(=O)c2ccc3c(c2)N(C)C2CCCCN2C3=O)c(OC)c1 (stereo not drawn)	FLuc inh inconclusive, HEK293 tox inconclusive, 3T3 cytotox inconclusive
O=C(NCC1CCCO1)C1CCN(C(=O)c2ncn3c2COC(c2ccc(F)cc2)C3)CC1 (stereo not drawn)	FLuc inh 40µM
COc1ccc(Nc2ccnc(N3CCC(C(=O)NCC(F)(F)F)CC3)n2)cc1	HEK293 tox 79µM, 3T3 cytotox inconclusive (no result: hNpr1 antagonist, FLuc inh)
O=C(NCc1ccc(F)cc1F)c1noc(-c2ccc(F)cc2)n1	none
O=C(Nc1cccc(F)c1)N1CC(Oc2ccc(-c3nc(-c4ccccc4)no3)cc2)C1	hNpr1 antagonist 7.08µM, FLuc inh 2.51µM, HEK293 tox inconclusive, 3T3 cytotox inconclusive
Oc1ccccc1CN1CCNc2cc(Nc3cccnc3)ncc2C1	FLuc inh inconclusive, HEK293 tox 63µM, 3T3 cytotox inconclusive
O=C(c1ccccc1F)N1CCN(c2nccc(Nc3ccccc3Cl)n2)CC1	HEK293 tox inconclusive, 3T3 cytotox inconclusive (no result: hNpr1 antagonist, FLuc inh)
CC(C)C(=O)N1CCCC(c2noc(COc3ccccc3F)n2)C1 (stereo not drawn)	FLuc inh 40µM, HEK293 tox inconclusive
CC(=O)N[C@H]1C[C@@H](Cc2cc(CN(C)c3ccccc3)on2)C1(C)C	HEK293 tox 79µM
O=C(C[C@@H]1CCNC[C@@H]1Cc1cc(COc2ccccc2)on1)N1CCN(c2ccc(F)cc2)CC1	HEK293 tox 22.4µM, 3T3 cytotox 25.1µM
O=[S+]([O-])(c1cccs1)N1CCN(Cc2ccccc2-c2cccnc2)CC1	HEK293 tox inconclusive, 3T3 cytotox inconclusive (no result: hNpr1 antagonist, FLuc inh)
O=C1[C@@H]2C[C@@H](O)CN2C2(CN(Cc3cccc(F)c3)C2)C(=O)N1Cc1ccccc1	none
CN(C)CCn1nnnc1SCC1=C(C(=O)O)N2C(=O)[C@@H](NC(=O)Cc3csc(N)n3)[C@H]2SC1	GPT2 inhibitor 18µM (no result: hNpr1 antagonist, FLuc inh, HEK293 tox, 3T3 cytotox)
CN1C[C@@H](NC(=O)c2ccccn2)C[C@H]1c1nc(-c2ccc(OC(F)(F)F)cc2)no1	HEK293 tox 79.4µM, 3T3 cytotox inconclusive
O=C(N1CCOCC1)N1CCCN(c2ccc3nnc(-c4ccccc4)n3n2)CC1	none (no result: GPT2 inhibitor, hNpr1 antagonist, FLuc inh)
Cc1cc(C)cc(-n2ncc3c2CCCC3NC(=O)CCn2nnnc2C)c1 (stereo not drawn)	none
CC1=C[C@@H](CN2C(=O)C(C)=C(C)C2=O)[C@H](C(C)C)C[C@H]1Cc1nc2ccc(C)cc2[nH]1	hNpr1 antagonist inconclusive, HEK293 tox 22.4µM, 3T3 cytotox 28.2µM
O=C(NC1CC1)c1ccccc1OC1CN(Cc2ccncc2)C1	HEK293 tox inconclusive
COc1ccc(-c2noc(-c3ncn4c3COC(c3ccc(F)cc3)C4)n2)c(OC)c1 (stereo not drawn)	HEK293 tox 35.5µM, 3T3 cytotox 31.6µM
CN1CCC(NC(=O)c2cccc3c2CCN3C(=O)C2CC2)CC1	none
CC(C)CNc1ccc2c(n1)C(C)(C(=O)Nc1cccnc1)CN(Cc1ccccc1)C2 (stereo not drawn)	HEK293 tox 50µM, 3T3 cytotox 28µM
Cc1ccsc1CN1CCC(n2c(C3CC3)nn(C)c2=O)CC1	none (no result: hNpr1 antagonist, FLuc inh)
Cn1nccc1C(=O)N1CCC2(CC1)NCCc1c2[nH]c2ccccc12	HEK293 tox inconclusive
C/C=C1/CC2C(=O)Nc3cc(O)c(OC)cc3C(=O)N2C1 (stereo not drawn)	none (no result: hNpr1 antagonist, FLuc inh, HEK293 tox, 3T3 cytotox)
COc1ccccc1-c1[nH]nc2ncc(C(=O)NCC3CCOCC3)nc12	3T3 cytotox 40µM
Cc1nnc2ccc(N3CCCC(NC(=O)c4ccc(Cl)cc4)C3)nn12 (stereo not drawn)	3T3 cytotox inconclusive (no result: GPT2 inhibitor, hNpr1 antagonist, FLuc inh)
CCc1csc(CNc2cc(C3CC(O)C3)nc(N)n2)n1 (stereo not drawn)	HEK293 tox inconclusive, 3T3 cytotox inconclusive
COc1ccc(C(=O)N2CCC3(CC2)NC(=O)N(Cc2ccccc2)C3=O)cc1F	hNpr1 antagonist inconclusive, HEK293 tox inconclusive
Cc1onc(-c2cnn(C)c2NCc2ccc(C#N)cc2)c1C(=O)N(C)c1ccccc1	HEK293 tox inconclusive, 3T3 cytotox 44.7µM
COc1ccc(Nc2ccnc(N3CC4CCC(C3)N4CC(F)(F)F)n2)cc1	GPT2 inhibitor inconclusive, HEK293 tox 32µM, 3T3 cytotox 40µM (no result: hNpr1 antagonist, FLuc inh)
COc1ccc(-n2nc(C)c([C@H]3C=C[C@@H](OC(=O)Nc4ccc(Br)cc4)C3)c2C)cc1	hNpr1 antagonist 11µM, FLuc inh 35µM, HEK293 tox inconclusive, 3T3 cytotox inconclusive
O=C(Cc1ccc(F)cc1)NC1CCN(C(=O)c2ccc(-c3cccs3)cc2)CC1	HEK293 tox inconclusive, 3T3 cytotox inconclusive (no result: hNpr1 antagonist, FLuc inh)
COCCOC1CCOC2(CCN(C(=O)Cc3ccccc3)CC2)C1 (stereo not drawn)	none
COCCNC(=O)c1c(C)noc1-c1cc(OC)c(OC)c(OC)c1	none
O=C(Nc1ccc(Cl)cc1)N1CCCN(c2ccc3nnc(-c4ccccc4)n3n2)CC1	HEK293 tox inconclusive, 3T3 cytotox 28µM (no result: GPT2 inhibitor, hNpr1 antagonist, FLuc inh)
COc1ccc(-c2noc(-c3nc(-c4ccc(OC)c(OC)c4)no3)n2)cc1OC	none
COc1cccc(CC(=O)N2CCC(Cc3nc(-c4ccncc4)n[nH]3)C2)c1 (stereo not drawn)	HEK293 tox 12.6µM, 3T3 cytotox inconclusive
CCc1ccc(C(=O)N2CCC(c3cc(-c4cccc(OC)c4)n[nH]3)CC2)cc1	hNpr1 antagonist inconclusive, HEK293 tox 45µM, 3T3 cytotox inconclusive
O=C1NCc2cc(-c3cc4c(ccn4Cc4ccncc4)c(N4CCOCC4)n3)ccc21	HEK293 tox inconclusive, 3T3 cytotox inconclusive
CC(C)C[C@@H]1N[C@H](C(=O)NC2CCC2)Cc2cn(Cc3ccncc3)c3cccc1c23	hNpr1 antagonist inconclusive, HEK293 tox inconclusive, 3T3 cytotox 79µM
CS(=O)(=O)c1ccc(CN2CCC[C@H]2c2nc(-c3ccnc(N4CCC(C(N)=O)CC4)c3)no2)cc1	none
Cc1ccc2nc(C3CCCN(Cc4ccccc4)C3)[nH]c(=O)c2c1 (stereo not drawn)	HEK293 tox 63µM!, 3T3 cytotox inconclusive
Cn1ncc2c(C(=O)Nc3cncnc3)cc(-c3ccc(Cl)cc3Cl)nc21	GPT2 inhibitor inconclusive (no result: hNpr1 antagonist, FLuc inh)
COCCn1c(=O)c2c(n1Cc1ccccc1)CN(C(=O)c1ccc(Oc3ccccc3)cc1)CC2	HEK293 tox inconclusive, 3T3 cytotox inconclusive
Cc1ccc(NC(=O)N2CCCCC2c2noc(COc3ccc(F)cc3)n2)cc1F (stereo not drawn)	HEK293 tox 44.7µM, 3T3 cytotox inconclusive
